Screening data: PubChem, National Center for Advancing Translational Sciences (NCATS)
SMN2 splice up: qHTS Assay for Enhancers of SMN2 Splice Variant Expression. HEK293 SMN2-luciferase splicing reporter, luminescence, 30-36 h. Potency, µM (highest dose often 46.1 µM), without a hit: top-dose activity change, positive = activation, actives largely listed as activators. 210,000 tested, 2.8% active; note: % of control where 0% means no effect; nearly all actives have a fitted effect of over 55% in size
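HEK293 cells carry an SMN2 minigene-luciferase reporter in which exon 7 inclusion puts luciferase in frame. Cells were seeded at 2000 cells/well, attached for 10-12 hours, then exposed to compounds for 30-36 hours at 37C before ONE-Glo luminescence.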
FLuc counter: qHTS profiling assay for firefly luciferase inhibitor/activator using purifed enzyme and Km concentrations of substrates (counterscreen for miR-21 project); Luciferin 4-monooxygenase (Photinus pyralis), P08659; purified FLuc, Km substrates, luminescence inhibition; Potency, µM (highest dose often 57.5 µM), inactives show at the top dose activity change, negative = inhibition, usual class: inhibitors; 360,000 tested, 6.9% active;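 note: plate controls were vehicle for no effect and reference inhibitor for full effect; nearly all actives have a fitted effect of over 55% in size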
Target sequence (P08659 whole entry, looked up): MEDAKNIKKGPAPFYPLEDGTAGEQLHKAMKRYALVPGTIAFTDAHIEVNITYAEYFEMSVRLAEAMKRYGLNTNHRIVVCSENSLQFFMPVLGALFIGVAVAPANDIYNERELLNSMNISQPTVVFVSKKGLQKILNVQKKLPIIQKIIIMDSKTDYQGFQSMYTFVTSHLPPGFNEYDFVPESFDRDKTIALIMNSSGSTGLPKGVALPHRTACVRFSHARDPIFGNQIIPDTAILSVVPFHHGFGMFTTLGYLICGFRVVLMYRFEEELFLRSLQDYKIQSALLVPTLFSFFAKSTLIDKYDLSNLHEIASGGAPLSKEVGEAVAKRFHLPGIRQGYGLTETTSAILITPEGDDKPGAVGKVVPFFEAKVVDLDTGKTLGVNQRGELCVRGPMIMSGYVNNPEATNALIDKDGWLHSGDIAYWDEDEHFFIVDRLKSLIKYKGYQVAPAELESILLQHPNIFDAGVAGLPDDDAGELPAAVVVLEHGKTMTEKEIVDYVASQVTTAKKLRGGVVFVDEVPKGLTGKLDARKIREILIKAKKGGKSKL
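Purified P. pyralis luciferase (10nM final) with 10uM D-luciferin and 10uM ATP (Km levels) in 50mM Tris acetate pH 7.5, 10mM Mg acetate, 0.01% Tween-20, 0.05% BSA; qHTS 6-point titration, ~60 µM downward; luminescence read.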
Rab9 prom act: qHTS Assay for Rab9 Promoter Activators. Huh7 Rab9 promoter-luciferase reporter, luminescence, 24 h. Potency, µM (highest dose often 9.22 µM), for inactives: top-dose activation, negative = inhibition, most hits filed as activators. 320,000 tested, 2.8% active; note: % of control where 0% means no effect; nearly all actives have a fitted effect of over 60% in size
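Luminescence read-out: Huh7 cells stably expressing Rab9-luciferase, treated 24 h with compound at 37 °C, then lysed with luciferase reagent for 10 min at ambient before reading.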
NPC1 prom act: qHTS Assay for NPC1 Promoter Activators | 320,000 tested, 2.4% active | Huh7 NPC1 promoter luciferase reporter, 24 h | Potency, µM (highest dose often 9.22 µM), without a hit: at the top dose activation, hits mostly activators; note: % of control where 0% means no effect; nearly all actives have a fitted effect of over 60% in size
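Luciferase expression driven by the NPC1 promoter was measured in stably transfected Huh7 cells after a 24 h compound incubation, using a luciferase reagent and a luminescence read.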
ELG1 genotox: qHTS screen for small molecules that induce genotoxicity in human embryonic kidney (HEK293T) cells expressing luciferase-tagged ELG1. 330,000 tested, 1.3% active. HEK293T ELG1-luciferase reporter, luminescence, 16 h. Potency, µM (doses to about 46 µM), without a hit: at the top dose activity change, positive = activation, usual class: activators; note: % of control where 0% means no effect; nearly all actives have a fitted effect of over 60% in size
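Luminescence read-out: rising ELG1-luciferase signal, reflecting elevated ELG1 protein under genetic stress, flags genotoxic compounds. Cells were treated for 16 hr at 37 °C before ONE-Glo detection.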
KinaseGlo FLuc: Counterscreen for Luciferase (Kinase-Glo TM) Inhibition. Luciferin 4-monooxygenase (Photuris pensylvanica), Q27757. Kinase-Glo luciferase, ATP luminescence, 8 min. Potency, µM (doses to about 38.3 µM), inactives show at the highest dose activity change, negative = inhibition, hits mostly inhibitors. 200,000 tested, 0.28% active; note: % is set by controls: 0 for no effect and ±100 for the full control effect; nearly all actives have a fitted effect of over 60% in size
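Light output from Kinase-Glo luciferase with luciferin and 10 uM ATP in 50 mM imidazole pH 7.2, KCl, MgCl2, Tween 20, BSA; compound pin-delivered, 8-min ambient incubation, then luminescence read.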
Starred values were filed as active, the others as inactive; [ ] = dose if it differs, or a comment. The list is not random: actives were taken first. Their share in the collection is about 7.5%. Calls come from the whole dose curve; as a rule, active = well fitted curve in the direction sought with a large enough effect; inconclusive = small, poorly fitted or top-dose-only effect, or another doubt; inactive = no such curve, though single readings can be large; an effect the other way counts as inactive or inconclusive. Potency is the fitted concentration of half-maximal effect.

`COc1ccc(OC)c(C2Nc3ccccc3NC3=C2C(=O)CC(C)(C)C3)c1` (stereo unspecified) gave FLuc counter 2.4%, Rab9 prom act -1.7%, NPC1 prom act 2.8% and ELG1 genotox -1.3%.
`N/C(Cc1ccc(Cl)cc1Cl)=N\OC(=O)Cc1ccccc1` gave SMN2 splice up 8.1%, FLuc counter 15.1µM*, Rab9 prom act -3.2%, NPC1 prom act -0.9%, ELG1 genotox 0.4% and KinaseGlo FLuc 4.5%.
Screening CC(=O)Oc1ccc2oc(/C=C/N(C)C)c([N+](=O)[O-])c2c1 returned SMN2 splice up 0.4%, FLuc counter 15.1µM*, Rab9 prom act 19.7%, NPC1 prom act 28.1%, ELG1 genotox inconclusive and KinaseGlo FLuc -0.5%.
Screening O=C(CNc1ccccc1)N/N=C/c1ccc2c(c1)OCO2 returned SMN2 splice up 6.8%, FLuc counter inconclusive, Rab9 prom act 3.2%, NPC1 prom act 5.4%, ELG1 genotox 2.2% and KinaseGlo FLuc 1.3%.
For COc1ccc(N2CCN(C(=O)c3ccc4nc(N5CCCCC5)sc4c3)CC2)cc1 the results were SMN2 splice up -6.4%, FLuc counter inconclusive, Rab9 prom act 15.5%, NPC1 prom act 15.4%, ELG1 genotox 23.1µM* and KinaseGlo FLuc 1.0%.
Screening COc1ccc(Nc2cc(C)c3cc(NC(=O)COc4cccc(C)c4)ccc3n2)cc1 returned FLuc counter -2.1%.
For COc1ccccc1COc1ccc2c(C)c(CCC(=O)O)c(=O)oc2c1C the results were FLuc counter 23.9µM*, Rab9 prom act 2.7%, NPC1 prom act -1.5% and ELG1 genotox 4.6%.
`CCC(C)NC(=O)c1cn(CC)c2ccc(S(=O)(=O)N3CCc4ccccc4C3)cc2c1=O` (stereo unspecified) gave SMN2 splice up -5.9% and FLuc counter 2.3%.
Screening CC(C)(C)C(=O)Nc1ccc(C(=O)NNC(=O)c2ccccc2)cc1 returned SMN2 splice up 7.6%, FLuc counter inconclusive, Rab9 prom act 20.0%, NPC1 prom act 16.6%, ELG1 genotox 9.5% and KinaseGlo FLuc -2.3%.
O=C(CCNS(=O)(=O)c1ccc2c(c1)CCCC(=O)N2)Nc1cccc(Cl)c1 was read as FLuc counter -2.0%.
`O=C(CNC(=O)c1ccccc1F)N/N=C/c1ccc2c(c1)OCO2` gave FLuc counter 16.9µM*, Rab9 prom act inconclusive, NPC1 prom act inconclusive and ELG1 genotox inconclusive.
For O=C1c2cccc3c(N4CCCCC4)ccc(c23)C(=O)N1c1cccc(O)c1 the results were SMN2 splice up -10.1%, FLuc counter 19µM*, Rab9 prom act 0.2%, NPC1 prom act 0.2%, ELG1 genotox 12.5% and KinaseGlo FLuc 2.0%.
Clc1ccccc1OCCn1nnc2ccccc21 was read as FLuc counter inconclusive, Rab9 prom act inconclusive, NPC1 prom act 3.16µM* and ELG1 genotox inconclusive.
For O=C(c1cc2ccccc2c(=O)o1)N1CCCCCC1 the results were SMN2 splice up 2.2%, FLuc counter 23.9µM*, Rab9 prom act 12.7%, NPC1 prom act 0.9%, ELG1 genotox 14.9% and KinaseGlo FLuc -2.7%.
For COc1ccc(OCc2cc(C(=O)N(C)C3CCOCC3)no2)c2ccccc12 the results were FLuc counter 15.1µM*, Rab9 prom act inconclusive, NPC1 prom act inconclusive and ELG1 genotox 11.7%.
`CC(C)CCn1c(=O)c2sccc2n2c(CCCC(=O)Nc3ccc(C(C)C)cc3)nnc12` gave FLuc counter 1.9%.
CN(Cc1ccccc1)c1ncnc2c1cnn2-c1ccccc1 was read as SMN2 splice up 5.62µM*, FLuc counter 6.01µM*, Rab9 prom act 2.82µM*, NPC1 prom act 2.51µM*, ELG1 genotox 18.4µM* and KinaseGlo FLuc -3.2%.
For Cc1cccc(/C(N)=N/OC(=O)COc2ccccc2Cl)c1 the results were SMN2 splice up inconclusive, FLuc counter 19µM*, Rab9 prom act 16.0%, NPC1 prom act 22.4%, ELG1 genotox inconclusive and KinaseGlo FLuc 1.1%.
`Cc1ccc(N(Cc2ccccc2)C(=O)c2cc(S(=O)(=O)N3CCOCC3)ccc2Cl)cc1` gave FLuc counter inconclusive, Rab9 prom act -4.1%, NPC1 prom act -3.6% and ELG1 genotox inconclusive.
For C/C(=N/NC(=O)c1ccoc1C)c1ccc(N2CCOCC2)cc1 the results were SMN2 splice up inconclusive, FLuc counter inconclusive, Rab9 prom act 21.6%, NPC1 prom act 15.6%, ELG1 genotox inconclusive and KinaseGlo FLuc -11.3%.
O=C(O)c1ccc(S(=O)(=O)c2ccc3c(c2)C(=O)N(NC(=O)c2cccnc2)C3=O)cc1 was read as FLuc counter -2.1%, Rab9 prom act 1.2%, NPC1 prom act 1.6% and ELG1 genotox 0.5%.
For CS(=O)(=O)N(Cc1ccccc1)c1ccc(C(=O)Nc2ccc(Cl)cc2)cc1 the results were SMN2 splice up 3.0% and FLuc counter 2.6%.
Screening COc1ccccc1NC(=O)Nc1ccc(F)c(F)c1 returned SMN2 splice up 28.3%, FLuc counter 16.9µM*, Rab9 prom act 18.4%, NPC1 prom act 12.3%, ELG1 genotox 0.9% and KinaseGlo FLuc -22.6%.
For CN1c2ccsc2/C(=N/Nc2ccc(F)cc2)CS1(=O)=O the results were SMN2 splice up inconclusive, FLuc counter 19µM*, Rab9 prom act inconclusive, NPC1 prom act inconclusive, ELG1 genotox inconclusive and KinaseGlo FLuc 0.8%.
CN(C)S(=O)(=O)c1ccc(C(=O)OCC(=O)NCc2ccccc2)cc1 was read as SMN2 splice up -3.1%, FLuc counter 0.2%, Rab9 prom act 2.1%, NPC1 prom act -7.7%, ELG1 genotox 5.0% and KinaseGlo FLuc -1.8%.
Screening COc1ccc(CCNC(=O)c2nc(SCc3ccc(F)cc3)ncc2Cl)cc1OC returned SMN2 splice up -38.6% and FLuc counter inconclusive.
For CC(C)NC(=O)c1nc2ccccc2s1 the results were FLuc counter inconclusive, Rab9 prom act -1.7%, NPC1 prom act 0.9%, ELG1 genotox inconclusive and KinaseGlo FLuc -1.1%.
O=C(COc1ccc(F)cc1)Nc1nc2c(s1)CCCC2 was read as FLuc counter 26.9µM*, Rab9 prom act inconclusive, NPC1 prom act inconclusive and ELG1 genotox inconclusive.
